Measurements taken from PubChem BioAssay (EPA / NIEHS).
Several values for one entry are separate records, joined by “and”; a condition that tells them apart may be missing. Equal entries are not always repeated. Results filed as inconclusive are left out. Activity calls are given as the source filed them. How the source made its calls, unless noted: active means hit-call score of the fitted dose curve at least 0.9, where 1 is the maximum; inactive means score below 0.9.

How the values were obtained:
[1] = ACEA_ER_80hr: ACEA Biosciences xCELLigence Real-Time Cell Analysis on Estrogen Receptor Agonism for Proliferation (AID 2282667; active means hit-call score of the fitted dose curve at least 0.9, where 1 is the maximum); conditions: T47D proliferation, impedance (xCELLigence), 80 h
Procedure, shortened: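 T-47D cells monitored by electrical impedance (xCELLigence) with compound present throughout; 80 h timepoint, positive-direction fitting versus DMSO. Eight-point 1:4 dilutions from 100 uM final, duplicate plates.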

[2] = APR_HepG2_CellCycleArrest_24hr: Apredica 24-hour HepG2 Assay for Cell Cycle Arrest (AID 2282905); conditions: imaging, actives raise or lower the signal;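 further: cell cycle arrest scored as ratio of 2N to 4N nuclear DNA content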
Procedure, shortened: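 HepG2 cells were exposed to compounds at 0.39–200 uM (ten concentrations, duplicate) in 0.5% v/v DMSO for 24 hr. After formaldehyde fixation and Triton permeabilization, Hoechst 33342-stained nuclei were imaged at 20x; DNA content was quantified, with bidirectional fitting against DMSO.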

[3] = APR_HepG2_CellCycleArrest_1hr: Apredica 1-hour HepG2 Assay for Cell Cycle Arrest (AID 2282666); conditions: high-content imaging, actives raise or lower the signal
Procedure, shortened: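 HepG2 cells exposed for 1 h to 0.39–200 uM compound (0.5% DMSO). Fixed, Hoechst-stained nuclei imaged by ArrayScan; DNA content quantified by Cell Cycle analysis; bidirectional fit against DMSO.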

[4] = APR_HepG2_CellLoss_1hr: Apredica 1-hour HepG2 Assay for Cell Loss (AID 2282668); conditions: high-content imaging;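 further: curves fitted both ways against DMSO so gain or loss of cells counts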
Experimental: APR_HepG2_1hr is a cell-based, multiplexed-readout assay that uses HepG2, a human liver cell line, with measurements taken at 1 hour after chemical dosing in a 384-well plate.APR_HepG2_CellLoss_1hr is one of 10 assay component(s) measured or calculated from the APR_HepG2_1hr assay. It is designed to make measurements of cell number, a form of viability reporter, as detected with fluorescence intensity signals by HCS Fluorescent Imaging technology.Data from the assay component APR_HepG2_CellLoss_1hr was analyzed into 1 assay endpoint. This assay endpoint, APR_HepG2_CellLoss_1hr, was analyzed with bidirectional fitting relative to DMSO as the negative control and baseline of activity. Using a type of viability reporter, measures of all nuclear dna for gain or loss-of-signal activity can be used to understand the viability at the cellular-level. Furthermore, this assay endpoint can be referred to as a secondary readout, because this assay has produced multiple assay endpoints where this one serves a viability function. To generalize the intended target to other relatable targets, this assay endpoint is annotated to the cell cycle intended target family, where the subfamily is proliferation.
(§1) Cells were treated with dimethyl sulfoxide (DMSO) as a solvent control at a final concentration of 0.5% v/v or with compounds in DMSO with a resulting final DMSO concentration of 0.5% v/v. Compound treatment was done at concentrations of 0.39, 0.78, 1.56, 3.12, 6.24, 12.5, 25, 50, 100, and 200 uM in duplicate on each plate. Cells were treated with compounds for 1, 24, or 72 hr. Carbonyl […] m-chloro-phenylhydrazone (CCCP) and taxol were used as positive controls for mitochondrial function and cytoskeletal stability, respectively; DMSO served as the negative control for this experiment. Cells were fixed by the direct addition of 50 uL formaldehyde in Hank's Balanced Salt Solution (HBSS) to a final concentration of 3.7%. After incubation in the fixation medium for 30 min at room temperature (293-298 K), cells were rinsed twice with HBSS and treated with cell permeabilization buffer (16 uL of 0.5% Triton X-100) for 10 min at room temperature (293-298 K) before labeling. For mitochondrial membrane potential and mitochondrial measurements, pre-fixed cells were incubated with 50 uL of MitoTracker Red CMXRos (Invitrogen) at a concentration of 250 nM for 30 min before fixation. In the remaining cases, post-fixed cells were labeled by incubation with a multiplexed mixture of primary antibodies in HBSS for 60 min at room temperature (293-298 K) to detect immunoreactivity of c-Jun (1:500), phospho-histone H3 (1:100), phospho-histone H2A.x (1:200), p53 (1:400), alpha-tubulin (1:200) and Hoechst 33342 (2 ug/mL). Cells were labeled for multiplexed imaging on two separate plates: a) Hoechst 33342, MitoTracker Red, phospho-histone H3, and alpha-tubulin, and b) Hoechst 33342, phospho-histone H2A.x, and c-Jun. A final rinse with HBSS (50 uL) was performed before analysis. The primary and secondary antibodies for the proteins were phospho-histone H3 (rabbit anti-phospho-histone H3 and FITC-donkey anti-rabbit IgG), phospho-histone H2A.x (mouse anti-phospho-histone H2A.x and FITC-donkey anti-mouse IgG), c-Jun (rabbit anti-phospho-c-Jun and Cy3-donkey anti-rabbit IgG), p53 (sheep anti-p53 and Cy5-donkey anti-sheep IgG), alpha-tubulin (mouse anti-alpha-tubulin and Cy5-donkey anti-mouse IgG). […]

[5] = APR_HepG2_MicrotubuleCSK_1hr: Apredica 1-hour HepG2 Assay for Microtubule CSK Stabilty (AID 2282669); conditions: HepG2 microtubule cytoskeleton imaging, actives raise or lower the signal
Experimental: APR_HepG2_1hr is a cell-based, multiplexed-readout assay that uses HepG2, a human liver cell line, with measurements taken at 1 hour after chemical dosing in a 384-well plate.APR_HepG2_MicrotubuleCSK_1hr is one of 10 assay component(s) measured or calculated from the APR_HepG2_1hr assay. It is designed to make measurements of protein conformation, a form of conformation reporter, as detected with fluorescence intensity signals by HCS Fluorescent Imaging technology.Data from the assay component APR_HepG2_MicrotubuleCSK_1hr was analyzed into 1 assay endpoint. This assay endpoint, APR_HepG2_MicrotubuleCSK_1hr, was analyzed with bidirectional fitting relative to DMSO as the negative control and baseline of activity. Using a type of conformation reporter, measures of protein for gain or loss-of-signal activity can be used to understand the signaling at the cellular-level. Furthermore, this assay endpoint can be referred to as a primary readout, because this assay has produced multiple assay endpoints where this one serves a signaling function. To generalize the intended target to other relatable targets, this assay endpoint is annotated to the cell morphology intended target family, where the subfamily is cell conformation.
as §1

[6] = APR_HepG2_NuclearSize_1hr: Apredica 1-hour HepG2 Assay for Nuclear Size (AID 2282670); conditions: high-content imaging, actives raise or lower the signal
Procedure, shortened: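 HepG2 cells dosed 1 hr with 0.39–200 uM compound (0.5% DMSO), formaldehyde-fixed, Hoechst 33342-stained and imaged at 20x; nuclear diameter from nuclear stain, fitted bidirectionally against DMSO.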

[7] = APR_HepG2_MitoticArrest_1hr: Apredica 1-hour HepG2 Assay for Mitotic Arrest (AID 2282672); conditions: high-content imaging, actives raise or lower the signal
Procedure, shortened: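 HepG2 cells exposed 1 hr to compounds at 0.39–200 uM (0.5% v/v DMSO final), then fixed in 3.7% formaldehyde and immunostained for phospho-histone H3 with Hoechst 33342. Mitotic arrest scored by automated fluorescence imaging, fitted bidirectionally versus DMSO.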

[8] = APR_HepG2_P-H2AX_1hr: Apredica 1-hour HepG2 Assay for H2AX Phosphorylation (AID 2282673); conditions: high-content imaging, actives raise or lower the signal
Experimental: APR_HepG2_1hr is a cell-based, multiplexed-readout assay that uses HepG2, a human liver cell line, with measurements taken at 1 hour after chemical dosing in a 384-well plate.APR_HepG2_P-H2AX_1hr is one of 10 assay component(s) measured or calculated from the APR_HepG2_1hr assay. It is designed to make measurements of dna content, a form of viability reporter, as detected with fluorescence intensity signals by HCS Fluorescent Imaging technology.Data from the assay component APR_HepG2_P-H2AX_1hr was analyzed into 1 assay endpoint. This assay endpoint, APR_HepG2_P-H2AX_1hr, was analyzed with bidirectional fitting relative to DMSO as the negative control and baseline of activity. Using a type of viability reporter, measures of protein for gain or loss-of-signal activity can be used to understand the signaling at the pathway-level as they relate to the gene . Furthermore, this assay endpoint can be referred to as a primary readout, because this assay has produced multiple assay endpoints where this one serves a signaling function. To generalize the intended target to other relatable targets, this assay endpoint is annotated to the dna binding intended target family, where the subfamily is cellular response to DNA damage stimulus.
as §1

[9] = APR_HepG2_MitoMass_1hr: Apredica 1-hour HepG2 Assay for Mitochondrial Mass (AID 2282674); conditions: high-content imaging, actives raise or lower the signal
Experimental: (§2) APR_HepG2_1hr is a cell-based, multiplexed-readout assay that uses HepG2, a human liver cell line, with measurements taken at 1 hour after chemical dosing in a 384-well plate.APR_HepG2_MitoMass_1hr is one of 10 assay component(s) measured or calculated from the APR_HepG2_1hr assay. It is designed to make measurements of cell phenotype, a form of morphology reporter, as detected with fluorescence intensity signals by HCS Fluorescent Imaging technology.Data from the assay component APR_HepG2_MitoMass_1hr was analyzed into 1 assay endpoint. This assay endpoint, APR_HepG2_MitoMass_1hr, was analyzed with bidirectional fitting relative to DMSO as the negative control and baseline of activity. Using a type of morphology reporter, gain or loss-of-signal activity can be used to understand changes in the signaling. Furthermore, this assay endpoint can be referred to as a primary readout, because this assay has produced multiple assay endpoints where this one serves a signaling function. To generalize the intended target to other relatable targets, this assay endpoint is annotated to the cell morphology intended target family, where the subfamily is organelle conformation.
as §1

[10] = APR_HepG2_MitoMembPot_1hr: Apredica 1-hour HepG2 Assay for Mitochondrial Membrane Potential (AID 2282675); conditions: imaging, actives raise or lower the signal
Experimental: as §2, with “384-well plate.APR_HepG2_MitoMembPot_1hr” for “384-well plate.APR_HepG2_MitoMass_1hr”, “of dye binding,” for “of cell phenotype,”, “of membrane potential” for “of morphology”, “component APR_HepG2_MitoMembPot_1hr” for “component APR_HepG2_MitoMass_1hr”, “endpoint, APR_HepG2_MitoMembPot_1hr,” for “endpoint, APR_HepG2_MitoMass_1hr,”
as §1

Compound: c1ccc(-c2ccccc2)cc1
- outcome [1]: inactive
- outcome [2]: inactive

Compound: N#Cc1ccc(N(CC(N)=O)CC(F)(F)F)cc1C(F)(F)F
- outcome [1]: inactive
- outcome [2]: inactive

Compound: Oc1c(Cl)c(Cl)c(Cl)c(Cl)c1Cl
- outcome [1]: inactive
- AC50 [2]: 86.7 µM (active)

Compound: CCCCCCCCCC[N+](C)(C)CCCCCCCCCC
- outcome [1]: inactive
- AC50 [2]: 43 µM (active)

Compound: CCNc1nc(NC(C)C)nc(SC)n1
- outcome [3]: inactive
- outcome [4]: inactive
- outcome [5]: inactive
- outcome [6]: inactive
- outcome [7]: inactive
- outcome [8]: inactive
- outcome [9]: inactive
- outcome [10]: inactive
- outcome [2]: inactive

Compound: c1cc2ccc3cccc4ccc(c1)c2c34
- outcome [1]: inactive
- outcome [2]: inactive

Compound: C=CC(N)=O
- outcome [1]: inactive
- outcome [2]: inactive

Compound: Nc1ccc(-c2ccc(N)cc2)cc1
- outcome [1]: inactive
- AC50 [2]: 100 µM (active)

Compound: O=S(=O)(O)C(F)(F)C(F)(F)C(F)(F)C(F)(F)F
- outcome [1]: inactive
- outcome [2]: inactive

Compound: ClC(Cl)=C(c1ccc(Cl)cc1)c1ccc(Cl)cc1
- outcome [1]: inactive
- outcome [2]: inactive

Compound: CC(C)C(=O)OCC(C)(C)C(OC(=O)C(C)C)C(C)C (stereo unspecified)
- outcome [1]: inactive
- outcome [2]: inactive

Compound: Oc1ccc(C(c2ccc(O)cc2)(C(F)(F)F)C(F)(F)F)cc1
- AC50 [1]: 102 nM (active) and 189 nM (active) and 262 nM (active)
- outcome [2]: inactive

Compound: O=C(N[C@H]1CN2CCC1CC2)c1cc2ccoc2cn1
- outcome [1]: inactive
- outcome [2]: inactive

Compound: ClC1=C(Cl)[C@]2(Cl)[C@@H]3[C@@H]4C[C@@H]([C@H]5O[C@@H]45)[C@@H]3[C@@]1(Cl)C2(Cl)Cl
- AC50 [1]: 10.8 µM (active)
- outcome [2]: inactive

Compound: CC(C)(O)C(=O)Nc1ccc([N+](=O)[O-])c(C(F)(F)F)c1
- AC50 [1]: 38.5 µM (active) and 68.7 µM (active)
- outcome [2]: inactive

Compound: Oc1ccc(Cl)cc1Cl
- outcome [1]: inactive
- outcome [2]: inactive

Compound: CN(C)CCO
- outcome [1]: inactive
- outcome [2]: inactive
